FMDV antiviral: High Throughput Screening for Foot and Mouth Disease Virus Antivirals. Potency, µM (doses to about 57.9 µM), inactives show at the top dose activity change, negative = inhibition, usual class: inhibitors. AID 1159524, 2015. FMDV antiviral cell-based qHTS. 410,000 tested, 1.2% active; calls by dose curve; tested in HEK293T cells; also: read-out not given here; potency is read from the fitted curve at half-maximal effect; nearly all actives have a fitted effect of over 45% in size
HCMV antiviral: qHTS Assay for inhibitors of the human cytomegalovirus (HCMV); HFF cells, HCMV-luciferase reporter, 72 h; active compounds read low; activity change, negative = inhibition, % at 57.5 µM; 410,000 tested, 4.5% active; AID 1259415, 2018; in the data active = activity change below about -60%; inconclusive = no clear call, values can overlap the other calls; inactive = above about -39%
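Luciferase read-out from HCMV-luciferase-infected HFFs (MOI 1 PFU/cell) 72 h post infection at 37C; compounds added after 16 h cell attachment; activity normalized between buffer-only basal and Salinomycin (10uM) inhibitor controls.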
Tb PYK inh: qHTS of Trypanosoma Brucei Inhibitors; 410,000 tested, 0.12% active; TbPYK enzyme, Kinase-Glo Plus ATP luminescence, 45 min; Potency, µM (highest dose often 76.8 µM), for inactives: at the top dose activity, negative = inhibition, usual class: inhibitors; pyruvate kinase (Trypanosoma brucei), Q57TT1; AID 624173, 2012; also: potency is read from the fitted curve at half-maximal effect; nearly all actives have a fitted effect of over 50% in size
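In this concentration-response screen, enzyme-free wells defined baseline while DMSO plates tracked drift. Each reaction combined TbPYK, substrate, compound and 130 uM ADP for 45 min at room temperature. Kinase-Glo Plus luminescence gave the signal.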
Sm TGR inh: qHTS Assay for the Inhibitors of Schistosoma Mansoni Peroxiredoxins | Schistosoma mansoni thioredoxin glutathione reductase (TGR), Q962Y6 | purified TGR, DTNB reduction, TNB absorbance 405 nm | Potency, µM (doses to about 114 µM), for inactives: at the top dose activity change, negative = inhibition, most hits filed as inhibitors | 360,000 tested, 3% active | AID 485364, 2010; also: potency is read from the fitted curve at half-maximal effect; nearly all actives have a fitted effect of over 60% in size
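TGR 20 nM + NADPH 100 uM (dispensed conc.), cpd preinc 15 min RT; start with NADPH (500 uM addition) then DTNB (15 mM addition). Kinetic TNB absorbance, 405 nm filter. Four-parameter Hill fit across titration.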
RE007 growth inh: qHTS Assay for Inhibitors of the HIV-1 protein Vpr; Potency, µM (doses to about 92.2 µM), inactives show at the top dose activity change, negative = less growth, most hits filed as inhibitors; 360,000 tested, 0.21% active; S. pombe RE007 Vpr strain, BacTiter-Glo ATP luminescence, 24 h; active = well fitted falling curve with a large enough effect; inconclusive = small, poorly fitted or top-dose-only effect; inactive = no such curve, though single readings can be large or run the other way; also: potency is read from the fitted curve at half-maximal effect; nearly all actives have a fitted effect of over 50% in size
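Fission yeast strain RE007, carrying one chromosomally integrated HIV-1 vpr copy, was seeded at OD 0.01 in PMG+AL medium with 23 nL pinned compound. After 24 h at 30 °C and 99% humidity, viability was read by BacTiter-Glo luminescence.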
Giardia FBPA inh: qHTS Assay for Inhibitors of Fructose-1,6-bisphosphate Aldolase from Giardia Lamblia; purified Giardia FBPA; Potency, µM (doses to about 59.6 µM), for the others: top-dose activity, negative = inhibition, hits mostly inhibitors; 290,000 tested, 0.71% active; AID 2451, 2010; also: potency is read from the fitted curve at half-maximal effect; nearly all actives have a fitted effect of over 55% in size
Target sequence (A8B2U2 whole entry, looked up): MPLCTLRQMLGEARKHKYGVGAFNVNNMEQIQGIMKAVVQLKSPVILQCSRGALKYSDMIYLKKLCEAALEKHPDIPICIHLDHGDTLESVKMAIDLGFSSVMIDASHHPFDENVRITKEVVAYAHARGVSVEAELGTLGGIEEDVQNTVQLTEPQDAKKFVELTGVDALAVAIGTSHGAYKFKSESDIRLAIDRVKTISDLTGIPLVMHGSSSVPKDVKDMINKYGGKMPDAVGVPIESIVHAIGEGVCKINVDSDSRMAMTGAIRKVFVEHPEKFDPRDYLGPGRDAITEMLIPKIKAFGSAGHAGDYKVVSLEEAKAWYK
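40 nM FBPA preincubated 10 min at RT with compound (up to 57.5 uM final), then substrate plus GAPDH/TPI/NAD/arsenate coupling and diaphorase/resazurin added. Fluorescence read after 20 min at RT, 525/598 nm.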
An asterisk follows results filed as active; ! = not confirmed by another sample. The list is not random: actives were taken first. Their share in the collection is about 7.7%. Unless noted, calls follow the shape of the dose curve; as a rule, active = well fitted curve in the direction sought with a large enough effect; inconclusive = small, poorly fitted or top-dose-only effect, or another doubt; inactive = no such curve, though single readings can be large; an effect the other way counts as inactive or inconclusive. % is scaled to controls: 0 for no effect and ±100 for the full control effect.

Screening O=c1c(S(=O)(=O)c2ccccc2)cn(Cc2ccc(F)cc2)c2cc(N3CCCCC3)c(F)cc12 returned FMDV antiviral -3.5%, HCMV antiviral -3.1, Tb PYK inh -3.2% and Sm TGR inh -2.2%.
For COc1ccc(OCC(O)Cn2c(=N)n(Cc3ccccc3)c3ccccc32)cc1 (stereo unspecified) the results were FMDV antiviral inconclusive, HCMV antiviral -38.1, Tb PYK inh -12.3%, Sm TGR inh 10.5%, RE007 growth inh 11.2% and Giardia FBPA inh -7.1%.
Cc1ccc(C2(c3ccc(C)cc3)CC2C(=O)Nc2ccc([N+](=O)[O-])cc2O)cc1 (stereo unspecified) was read as FMDV antiviral -19.4%, HCMV antiviral -102.1*, Tb PYK inh 1.0%, Sm TGR inh 8.0%, RE007 growth inh -4.7% and Giardia FBPA inh inconclusive.
Screening CCCNC(=O)CCC(=O)N1Cc2cccc(OC)c2Oc2ncccc21 returned FMDV antiviral -18.8%, HCMV antiviral -3.6, Tb PYK inh 6.0% and Sm TGR inh 7.3%.
Screening Cc1ccc(S(=O)(=O)Nc2cc(C)c(O)cc2C)cc1 returned FMDV antiviral -3.3%, HCMV antiviral -75.6*, Tb PYK inh -5.6%, Sm TGR inh -4.6%, RE007 growth inh 0.6% and Giardia FBPA inh 14.7%.
For O=C(O)c1cc(N2C(=O)C=CC2=O)cc(N2C(=O)C=CC2=O)c1 the results were FMDV antiviral -19.2%, HCMV antiviral -16.1, Tb PYK inh inconclusive and RE007 growth inh 16.6%.
For Cc1ccc(S(=O)(=O)N2C[C@H]3C(=O)C[C@@H](c4ccccc4)N(S(C)(=O)=O)[C@H]3C[C@H]2c2ccccc2)cc1 the results were FMDV antiviral -1.3%, HCMV antiviral -94.7*, Tb PYK inh 3.2% and RE007 growth inh 18.5%.
`Cc1ccc(C(=O)N2CCN3C(=O)c4ccccc4C23c2ccc(Cl)cc2)cc1` (stereo unspecified) gave FMDV antiviral -12.3%, HCMV antiviral -71.2*, Tb PYK inh 3.7%, Sm TGR inh -17.7%, RE007 growth inh 2.6% and Giardia FBPA inh -0.8%.
`Cc1ccc(NS(=O)(=O)c2ccc(-c3cc(C)no3)cc2)c(C)c1` gave FMDV antiviral -27.2%, HCMV antiviral -65.1*, Tb PYK inh 1.5% and Sm TGR inh 11.8%.
Screening CCc1nc(C)cn1S(=O)(=O)c1ccc([N+](=O)[O-])cc1 returned FMDV antiviral -14.5%, HCMV antiviral -14.5, Tb PYK inh 1.8%, Sm TGR inh inconclusive, RE007 growth inh -17.8% and Giardia FBPA inh -7.5%.
Screening CC(C)[C@@H](C)/C=C/[C@@H](C)[C@H]1CC[C@@H]2[C@]1(C)CCC1[C@]23C=C[C@]2(C[C@@H](O)CC[C@]12C)N(c1ccc(F)cn1)O3 (stereo partly specified) returned HCMV antiviral 12.2.
Fc1ccc(NC(=S)Nc2cc(-c3ccccc3)[nH]n2)cc1Cl was read as FMDV antiviral -12.6%, HCMV antiviral -32.4, Tb PYK inh -8.1%, Sm TGR inh inconclusive, RE007 growth inh inconclusive and Giardia FBPA inh -2.1%.
O=C(c1ccco1)N1CCN(C(=O)c2cccc3c2C(=O)N(Cc2cccnc2)C3)CC1 was read as FMDV antiviral -5.5%, HCMV antiviral -18.8, Tb PYK inh 9.2%, Sm TGR inh -31.8%, RE007 growth inh -1.8% and Giardia FBPA inh -3.4%.
`Cc1cc2c(c(-c3nc4ccccc4s3)c1)OC(CNC(=O)CCc1cccnc1)C2` (stereo unspecified) gave FMDV antiviral 11.7%.
`O=C(c1ccco1)N1CCN(C(=O)c2cc(-c3ccccn3)nc3ccccc23)CC1` gave FMDV antiviral -0.4%, HCMV antiviral 52.5, Tb PYK inh -7.0%, Sm TGR inh 35.5µM*, RE007 growth inh -15.6% and Giardia FBPA inh 1.8%.
Nc1cc(S(=O)(=O)N2CCCCC2)ccc1Oc1ccc(Cl)cc1 was read as FMDV antiviral inconclusive, HCMV antiviral -65.9*, Tb PYK inh 2.6%, Sm TGR inh 2.7%, RE007 growth inh 2.6% and Giardia FBPA inh -2.2%.
